Values joined by “and” are separate entries in the source; they are usually repeats but may differ in a detail not shown here. Equal entries are not always repeated.
assay: differential killing of epithelial or mesenchymal cells, primary screen, imaging, PC-3E GFP, TEM4-18 mCherry, co-culture (AID 1345086); details: imaging cell counts, measured here: mesenchymal TEM4-18 mCherry cell survival, at 1 µM;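 also: cells exposed to compound for 72 h before imaging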

Row | SMILES | normalised cell number
1 | CCCc1cc(OC)c2c(c1)OCO2 | 0.98
2 | COc1ccc(/C=C/C(=O)O)cc1OC | 0.91 and 0.98
3 | CC[C@@H](C(=O)[C@@H](C)[C@@H](O)[C@H](C)[C@@H]1O[C@@H]([C@@H](CC)C(=O)O)CC[C@@H]1C)[C@H]1OC2(C=C[C@@H](O)[C@]3(CC[C@@](C)([C@H]4CC[C@](O)(CC)[C@H](C)O4)O3)O2)[C@H](C)C[C@@H]1C (stereo partly drawn) | 0.36
4 | C=C[C@@H](C1=CC(=O)C(OC)=C(OC)C1=O)c1ccccc1 | 1.04
5 | O=C1C=CC(=O)c2c(O)c(Cl)c(Cl)c(O)c21 | 1.04
6 | C=CCS(=O)C[C@H](N)C(=O)O (stereo partly drawn) | 0.98
7 | O=C(/C=C/c1ccccc1)c1ccc(O)cc1O | 1
8 | COc1cc2oc3cc(OC)c(OC)c(CC=C(C)C)c3c(=O)c2c(O)c1CC=C(C)C | 0.97
9 | COc1cc(O)c(C(=O)/C=C/c2ccc(OC)c(O)c2)c(OC)c1 | 0.9
10 | COc1cc(OC)c2c(=O)c(O)c(-c3ccc(OC)c(OC)c3)oc2c1 | 1.02
11 | CC(=O)Oc1ccc2c(c1C(C)C)CCC1C(C)(C)CCC[C@]21C (stereo partly drawn) | 0.86
12 | O=C(NC1CCCCC1)NC1CCCCC1 | 1.06
13 | Cc1c(S(=O)(=O)O)oc2c1C(=O)C(=O)c1c-2ccc2c1CCCC2(C)C | 1.18
14 | O=C(O)/C=C/C=C/c1ccc2c(c1)OCO2 | 1.03
15 | CC(C)c1ccc2c(c1)CCC1C(C)(C(N)=O)CCCC21C (stereo not drawn) | 1.27
16 | COc1ccc2oc3ccccc3c(=O)c2c1 | 1.14
17 | CCCCCCCCCCCCCCCC(=O)OCC(O)CO (stereo not drawn) | 0.96
18 | O=S(=O)(O)c1cc(N=C=S)ccc1/C=C/c1ccc(N=C=S)cc1S(=O)(=O)O | 1.11
